The whole screen tested about 5,500 compounds, of which about 2,000 (36%) were called active. Roughly 18% stayed inconclusive and do not appear here. Cut-off read from the data, not from the text of the source: active = normalized growth mostly below about 0.91 (no sharp cut-off); inconclusive = no clear call, values can overlap the other calls; inactive = mostly above about 0.92. The list shows a part of the results.
Assay: chemical genetic growth profiling, strain panel (AID 1159580);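 note: tested at 20 µM; growth read once vehicle control cultures reached saturation at 30 °C; 1 = growth at the plate median or of vehicle wells; lower values mean less growth of the strain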
Conditions: growth OD

Measured: normalized growth

C1CCN2C[C@@H]3C[C@H](CN4CCCC[C@@H]34)[C@H]2C1
inactive: S. cerevisiae deletion strains, locus YJR066W, strain TOR1, hits give low values 0.988 | S. cerevisiae deletion strains, locus YJR075W, strain HOC1, hits give low values 1.01 | S. cerevisiae deletion strains, locus YKL009W, strain mrt4, hits give low values 0.994 | S. cerevisiae deletion strains, locus YKL068W, hits give low values 0.999 | S. cerevisiae deletion strains, locus YKL085W, strain MDH1 (second series), hits give low values 1.02 | S. cerevisiae deletion strains, locus YKL085W, strain MDH1, hits give low values 1.02 | S. cerevisiae deletion strains, locus YKL160W, strain elf1, hits give low values 0.987 | S. cerevisiae deletion strains, locus YKL190W, strain CNB1, hits give low values 1.02 | S. cerevisiae deletion strains, locus YKR001C, strain vps1, hits give low values 0.996 | S. cerevisiae deletion strains, locus YKR026C, strain gcn3, hits give low values 1.01 | S. cerevisiae deletion strains, locus YKR091W, strain srl3, hits give low values 1 | S. cerevisiae deletion strains, locus YLL001W, strain dnm1, hits give low values 0.999 | S. cerevisiae deletion strains, locus YLL026W, hits give low values 1.01 | S. cerevisiae deletion strains, locus YLL041C, strain sdh2, hits give low values 0.999 | S. cerevisiae deletion strains, locus YLR027C, strain aat2, hits give low values 0.992 | S. cerevisiae deletion strains, locus YLR039C, strain RIC1, hits give low values 1.06 | S. cerevisiae deletion strains, locus YLR058C, strain SHM2, hits give low values 1.01 | S. cerevisiae deletion strains, locus YLR102C, strain apc9, hits give low values 0.993 | S. cerevisiae deletion strains, locus YLR113W, strain HOG1, hits give low values 1.01 | S. cerevisiae deletion strains, locus YLR221C, strain rsa3, hits give low values 1.03 | S. cerevisiae deletion strains, locus YLR258W, strain gsy2, hits give low values 1.01 | S. cerevisiae deletion strains, locus YLR262C, strain YPT6 (second series), hits give low values 1.04 | S. cerevisiae deletion strains, locus YLR262C, strain YPT6, hits give low values 1.1 | S. cerevisiae deletion strains, locus YLR268W, strain sec22, hits give low values 0.996 | S. cerevisiae deletion strains, locus YLR320W, strain mms22, hits give low values 1.04 | S. cerevisiae deletion strains, locus YLR330W, strain CHS5, hits give low values 1.02 | S. cerevisiae deletion strains, locus YLR342W, strain FKS1 (second series), hits give low values 0.996 | S. cerevisiae deletion strains, locus YLR342W, strain FKS1, hits give low values 1 | S. cerevisiae deletion strains, locus YLR357W, strain rsc2, hits give low values 1.02 | S. cerevisiae deletion strains, locus YLR370C, strain arc18, hits give low values 1.01 | S. cerevisiae deletion strains, locus YLR371W, strain rom2, hits give low values 0.999 | S. cerevisiae deletion strains, locus YLR384C, strain iki3, hits give low values 1.01 | S. cerevisiae deletion strains, locus YLR418C, strain cdc73, hits give low values 0.98 | S. cerevisiae deletion strains, locus YML016C, strain PPZ1, hits give low values 0.997 | S. cerevisiae deletion strains, locus YML032C, strain rad52, hits give low values 0.994 | S. cerevisiae deletion strains, locus YML120C, strain ndi1, hits give low values 1.01 | S. cerevisiae deletion strains, locus YML124C, strain tub3, hits give low values 1.01 | S. cerevisiae deletion strains, locus YMR058W, strain fet3, hits give low values 1.01 | S. cerevisiae deletion strains, locus YMR078C, strain ctf18, hits give low values 1 | S. cerevisiae deletion strains, locus YMR125W, strain sto1, hits give low values 0.995 | S. cerevisiae deletion strains, locus YMR129W, hits give low values 1.03 | S. cerevisiae deletion strains, locus YMR205C, strain PFK2, hits give low values 0.997 | S. cerevisiae deletion strains, locus YMR223W, strain ubp8, hits give low values 1.01 | S. cerevisiae deletion strains, locus YMR231W, strain pep5, hits give low values 1.01 | S. cerevisiae deletion strains, locus YMR307W, strain GAS1, hits give low values 1.02 | S. cerevisiae deletion strains, locus YNL067W, strain RPL9B, hits give low values 1.01 | S. cerevisiae deletion strains, locus YNL071W, strain lat1, hits give low values 1.01 | S. cerevisiae deletion strains, locus YNL153C, strain GIM3, hits give low values 1.01 | S. cerevisiae deletion strains, locus YNL183C, strain NPR1, hits give low values 0.98 | S. cerevisiae deletion strains, locus YNL209W, strain ssb2, hits give low values 1.01 | S. cerevisiae deletion strains, locus YNL233W, strain BNI4, hits give low values 1.01 | S. cerevisiae deletion strains, locus YNL248C, strain rpa49, hits give low values 1.03 | S. cerevisiae deletion strains, locus YNL250W, strain rad50, hits give low values 1.02 | S. cerevisiae deletion strains, locus YNL271C, strain bni1, hits give low values 1.01 | S. cerevisiae deletion strains, locus YNL298W, strain CLA4, hits give low values 0.994 | S. cerevisiae deletion strains, locus YNL307C, strain MCK1, hits give low values 1.01 | S. cerevisiae deletion strains, locus YNL322C, strain KRE1 (second series), hits give low values 1.01 | S. cerevisiae deletion strains, locus YNR049C, strain mso1, hits give low values 1.01 | S. cerevisiae deletion strains, locus YNR052C, strain pop2, hits give low values 1.02 | S. cerevisiae deletion strains, locus YOL006C, strain TOP1, hits give low values 1.08 | S. cerevisiae deletion strains, locus YOL012C, strain htz1 1.61 | S. cerevisiae deletion strains, locus YOL147C, strain pex11, hits give low values 1 | S. cerevisiae deletion strains, locus YOR001W, strain rrp6, hits give low values 1.02 | S. cerevisiae deletion strains, locus YOR061W, strain CKA2, hits give low values 1.01 | S. cerevisiae deletion strains, locus YOR069W, strain VPS5, hits give low values 1 | S. cerevisiae deletion strains, locus YOR070C, strain gyp1, hits give low values 1.02 | S. cerevisiae deletion strains, locus YOR080W, strain dia2, hits give low values 0.999 | S. cerevisiae deletion strains, locus YOR083W, strain WHI5, hits give low values 0.979 | S. cerevisiae deletion strains, locus YOR106W, strain vam3, hits give low values 1 | S. cerevisiae deletion strains, locus YOR136W, strain idh2, hits give low values 0.998 | S. cerevisiae deletion strains, locus YOR144C, strain elg1, hits give low values 0.989 | S. cerevisiae deletion strains, locus YOR184W, strain ser1, hits give low values 0.995 | S. cerevisiae deletion strains, locus YOR231W, strain MKK1, hits give low values 1.03 | S. cerevisiae deletion strains, locus YOR265W, strain rbl2, hits give low values 1 | S. cerevisiae deletion strains, locus YOR270C, strain vph1, hits give low values 1.05 | S. cerevisiae deletion strains, locus YOR290C, strain snf2, hits give low values 0.979 | S. cerevisiae deletion strains, locus YOR316C, strain cot1, hits give low values 1 | S. cerevisiae deletion strains, locus YPL051W, strain arl3, hits give low values 0.999 | S. cerevisiae deletion strains, locus YPL055C, strain LGE1, hits give low values 1.02 | S. cerevisiae deletion strains, locus YPL078C, strain atp4, hits give low values 0.978 | S. cerevisiae deletion strains, locus YPL106C, strain sse1, hits give low values 1.01 | S. cerevisiae deletion strains, locus YPL240C, strain hsp82, hits give low values 0.999 | S. cerevisiae deletion strains, locus YPL241C, strain CIN2, hits give low values 1 | S. cerevisiae deletion strains, locus YPL256C, strain CLN2, hits give low values 1.06 | S. cerevisiae deletion strains, locus YPR119W, strain clb2, hits give low values 0.999 | S. cerevisiae deletion strains, locus YPR141C, strain kar3, hits give low values 1 | S. cerevisiae deletion strains, locus YPR163C, strain tif3, hits give low values 1 | S. cerevisiae deletion strains, locus YPR167C, strain met16, hits give low values 1.02 | S. cerevisiae deletion strains, strain wtn01, hits give low values 1.01 | S. cerevisiae strains, strain wild type, hits give low values 1.02

— PubChem BioAssay AID1159580 (chemical genetic matrix, 2015)
